In PubChem BioAssay (NCI):
This is part of a sample that, as a whole, favours compounds with a hit. Of some 79,000 tested, about 15% had one in any assay. No stated cut-off is given here; in the data, active means growth inhibition above about 70%; inactive means the rest.

Tests used:
[1] = NCI Yeast Anticancer Drug Screen. Data for the rad50 strain (AID 155);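 further: 0% = growth of vehicle-only cultures of the same strain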; details: S. cerevisiae rad50 strain growth inhibition; at 50.0 µM; hits give high values
Outline: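 Genetically altered yeast (DNA repair pathway); compound treatment; growth inhibition vs vehicle ctrl.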

[2] = NCI Yeast Anticancer Drug Screen. Data for the mec2-1 strain (AID 157); details: S. cerevisiae mec2-1 strain, at 50.0 µM, hits give high values
Outline: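 Test agents were screened against the mec2-1 yeast strain, with defined DNA repair or cell cycle alteration. Growth was scored as inhibition against vehicle-only controls.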

[3] = NCI Yeast Anticancer Drug Screen. Data for the sgs1 mgt1 strain (AID 161);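 further: 0% = growth of cultures given vehicle only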; details: S. cerevisiae sgs1 mgt1 strain, at 50.0 µM, hits give high values
Outline: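 Test agents were incubated with a DNA-repair-mutant yeast strain. Growth was then read and compared against vehicle-treated controls.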

[4] = NCI Yeast Anticancer Drug Screen. Data for the cln2 rad14 strain (AID 165);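 further: 0% = growth equal to vehicle treated cultures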; details: S. cerevisiae cln2 rad14 strain, at 50.0 µM, hits give high values
Outline: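 Growth of compound-exposed yeast (cln2 rad14 genotype) measured and expressed as inhibition relative to vehicle.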

[5] = NCI Yeast Anticancer Drug Screen. Data for the bub3 strain (AID 167); details: S. cerevisiae bub3 mutant strain, at 50.0 µM, hits give high values
Outline: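 Yeast carrying a defined mutation is treated with each compound, and growth is compared with that of vehicle-exposed cells to give inhibition.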

[6] = NCI Yeast Anticancer Drug Screen. Data for the mlh1 rad18 strain (AID 175); details: S. cerevisiae mlh1 rad18 strain growth inhibition; at 50.0 µM; hits give high values
Outline: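 In this whole-cell yeast screen, a strain with altered DNA damage repair is challenged with compound, and its growth is measured against matched vehicle-treated controls.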

Measured: growth inhibition

O=C(O)c1ccc(C(=O)C2CC(C(=O)O)CCC2S(=O)(=O)O)cc1 (stereo unspecified)
inactive: [1] -10.1% | [2] 11.8% | [3] -19.8% | [4] -30.6% | [5] -0.4% | [6] 17.1%

COC(CC(=O)O)CC(C)CC(C)(C)C (stereo unspecified)
inactive: [1] 48.5% | [2] 15.8% | [3] 38% | [4] 18.9% | [5] 24.9% | [6] 40.1%

CCCCC(CC)COC(=O)CSC#N (stereo unspecified)
inactive: [1] -6.7% | [2] -7.55% | [3] -9.85% | [4] -15.6% | [5] 2.05% | [6] -15.1%

NC(=S)N/N=C/c1ccc2c(c1)OCO2
inactive: [1] 1.55% | [2] 25.8% | [3] 9% | [4] 47.4% | [5] 22.9% | [6] 13.1%

CN(C)c1ccc(/C=N\N=C\c2ccco2)cc1
inactive: [1] 7.65% | [2] -3.2% | [3] 22.6% | [4] -40.2% | [5] -7.55% | [6] 10.1%

COc1ccc(Cc2cn(C)cc(Cc3ccc(OC)cc3)c2=O)cc1
inactive: [1] 4.7% | [2] 0.8% | [3] 7.15% | [4] -7.45% | [5] -1.2% | [6] -4.45%

O=C(NC(=S)c1ccco1)NS(=O)(=O)c1ccc(Cl)cc1
inactive: [1] 8.35% | [2] 7.05% | [3] 12.2% | [4] 16.2% | [5] 20.4% | [6] 29.4%

O=C(O)c1ccccc1-c1ccccc1C(=O)Nc1ccc2c(c1)[nH]c(=O)c1ccccc12
inactive: [1] -13.8% | [2] -3.85% | [3] -21.8% | [4] 46.9% | [5] -15.8% | [6] -22.3%

CC(=O)CC1CCc2ccc3ccccc3c2C1c1cccc2ccccc12 (stereo unspecified)
inactive: [1] 2.35% | [2] 8.2% | [3] -6.85% | [4] 26.4% | [5] 2.4% | [6] 25.4%

COc1ccc2ccc3nonc3c2c1
inactive: [1] 17.1% | [2] 4.7% | [3] 9% | [4] -40.5% | [5] 6.4% | [6] 1.45%

NCCN(Cc1ccccc1)C1CC1
inactive: [1] 5.4% | [2] -33.6% | [3] 9.35% | [4] 15.3% | [5] -16.2% | [6] -1.05%

N#Cc1[nH]cnc1O
inactive: [1] -9.6% | [2] -10.4% | [3] -11.4% | [4] 7.7% | [5] 17.4% | [6] -5.85%

CCC(C)N(C(=O)C(C)Br)C(C)CC (stereo unspecified)
inactive: [1] 2.95% | [2] -9.4% | [3] -19.2% | [4] -39.2% | [5] -10% | [6] 5.9%

NC(N)=NCCCc1ccccc1
inactive: [1] 7.05% | [2] 7.25% | [3] 0.8% | [4] 1.85% | [5] 4% | [6] -3.55%

O=c1[nH]c2cc(Cl)ccc2c2cc(Cl)ccc12
inactive: [1] 39.9% | [2] 7.6% | [3] 16.6% | [4] -3.3% | [5] -0.3% | [6] 52.2%

C/C(C#N)=C1/Nc2ccccc2NC1=O
inactive: [1] 0.55% | [2] 9.25% | [3] -24.6% | [4] -10.4% | [5] 15.1% | [6] 4.55%

CCCCNc1ncnc2c1cnn2C
inactive: [1] -3.2% | [2] 18.9% | [3] -28.2% | [4] -11.9% | [5] -7.1% | [6] -4.3%

CC(=O)OC1CC(O)CC2=CCC3C4CCC(C(C)(O)C(O)CC5COC(=O)C5C)C4(C)CCC3C21C (stereo unspecified)
inactive: [1] 6.8% | [2] 5.4% | [3] 14.6% | [4] 3.45% | [5] -32.1% | [6] -30.1%

CCN1C(=O)/C(=C/c2ccc(OCC(=O)O)cc2)SC1=S
inactive: [1] -6.9% | [2] -10.9% | [3] 0.35% | [4] -44.9% | [5] -2.2% | [6] -9.65%

O=C(O)/C=C(\CC(=O)O)C(=O)O
inactive: [1] 12.8% | [2] 11.9% | [3] -21.9% | [4] 8.15% | [5] -21.1% | [6] 1.15%

Cn1c(=O)c(CC(O)C(Cl)(Cl)Cl)nc2ccccc21 (stereo unspecified)
inactive: [1] 20.6% | [2] 23.6% | [3] 3.4% | [4] 3.75% | [5] 18.9% | [6] 31.7%
